This is an account of results in PubChem BioAssay.

Calls of active or inactive are those of the source.

Test [1] in a line: E. coli DRC41 culture turbidity changes, primary screen, E. coli filamentation inducer project, strain DRC41, OD650, 48 h (AID 1152).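 Note: E. coli MC1000 strain DRC41 lacking acrAB efflux pump and sulA.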 As to conditions: E. coli DRC41 (acrAB sulA), higher = more signal, called active from +8 up or from −8 down.
Test [2] in a line: small-molecule binders of probe aLefty1, primary screen, biochemical, small-molecule microarray, 635/667 nm fluorescence (AID 1153).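 Note: score merges spot fluorescence with signal-to-noise ratio from the scanned slide images.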 As to conditions: higher = more signal.
Test [3] in a line: PSAC antagonists in infected red cells, primary screen, cell-based, P. falciparum Indochina, OD700, 1 h (AID 1154). To be noted: P. falciparum Indochina infected RBC osmotic lysis, higher = more signal, called active from +8 up or from −8 down.
A short description of test [4]: PSAC antagonists in infected red cells, primary screen, cell-based, P. falciparum Indochina, OD700, 2 h (AID 1155).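 Note: lysis reports solute entry through the parasite surface anion channel PSAC; channel blockers reduce lysis of infected cells.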 As to conditions: P. falciparum Indochina infected erythrocytes, osmotic lysis OD700; higher = more signal, called active from +8 up or from −8 down.
A short description of test [5]: osmotic lysis modulators in infected erythrocytes, primary screen, PSAC antagonist project, cell-based, P. falciparum Indochina, OD700, 3 h (AID 1156). To be noted: higher = more signal, called active from +8 up or from −8 down.
Test [6] is described as follows: PSAC antagonists in infected red cells, primary screen, cell-based, P. falciparum Indochina, OD700, 18 h (AID 1157). As to conditions: P. falciparum Indochina infected erythrocytes, osmotic lysis OD700, 18 h; higher = more signal, called active from +8 up or from −8 down.
Test [7] is described as follows: modulators of S6 phosphorylation in cells, primary screen, cell-based, A549, cytoblot, luminescence, serum-stimulated (AID 1158).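 Note: serum-stimulated A549 lung adenocarcinoma cells; signal is phosphorylated S6 detected by cytoblot immunostaining with HRP secondary.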 As to conditions: A549 phospho-S6 cytoblot, 5 h, higher = more signal.
The target of test [8] is NADPH oxidase 2 (Homo sapiens) (UniProt P04839). The test can be described thus: NOX2-dependent H2O2 signal modulators, primary screen, NOX inhibitor project, cell-based, HEK293-NOX2, PMA-stimulated, Amplex Red fluorescence (AID 1159). Note: test concentration not given here. As to conditions: 45 min, higher = more signal, called active from +8 up or from −8 down.
NADPH oxidase 2 (Homo sapiens), sequence (P04839 whole entry, looked up): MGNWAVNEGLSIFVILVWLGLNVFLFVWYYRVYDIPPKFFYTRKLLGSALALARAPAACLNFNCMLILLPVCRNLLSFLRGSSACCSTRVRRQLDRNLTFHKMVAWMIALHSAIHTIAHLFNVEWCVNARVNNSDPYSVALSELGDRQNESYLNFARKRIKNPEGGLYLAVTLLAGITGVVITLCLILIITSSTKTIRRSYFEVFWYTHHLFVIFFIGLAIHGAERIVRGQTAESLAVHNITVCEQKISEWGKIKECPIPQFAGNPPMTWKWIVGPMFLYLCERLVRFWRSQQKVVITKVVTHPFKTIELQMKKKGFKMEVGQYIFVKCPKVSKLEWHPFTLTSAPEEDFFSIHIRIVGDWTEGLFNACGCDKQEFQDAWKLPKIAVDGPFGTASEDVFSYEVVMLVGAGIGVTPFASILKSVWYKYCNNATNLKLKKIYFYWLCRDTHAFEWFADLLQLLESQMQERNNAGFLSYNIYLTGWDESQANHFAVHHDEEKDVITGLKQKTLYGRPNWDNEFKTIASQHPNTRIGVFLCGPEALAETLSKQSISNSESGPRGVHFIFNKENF
Test [9] concerns the target NADPH oxidase 4 (Homo sapiens) (UniProt Q9NPH5). The test can be described thus: NOX4-dependent H2O2 signal modulators, primary screen, NOX inhibitor project, cell-based, HEK293-NOX4, tetracycline-induced, Amplex Red fluorescence (AID 1160). To be noted: 45 min, higher = more signal, called active from +8 up or from −8 down.
Test [10] concerns the target NADPH oxidase 5 (Homo sapiens) (UniProt Q96PH1). The test can be described thus: NOX5-dependent H2O2 signal modulators, primary screen, NOX inhibitor project, cell-based, HEK293-NOX5, Amplex Red fluorescence (AID 1161). To be noted: HEK293-NOX5, ionomycin, 45 min, higher = more signal.
Test [11] is described as follows: A549 cell viability effects, profiling panel, calcein-AM fluorescence, 48 h, basal (AID 1162). Note: test concentration not given here. To be noted: higher = more signal.
Test [12] in a line: adipocyte viability effects, profiling panel, cell-based, 3T3-L1 adipocytes, calcein-AM fluorescence, 48 h, basal (AID 1163). Note: test concentration not given here. To be noted: 3T3-L1 adipocytes viability, higher = more signal.
Test [13] can be described thus: HepG2 cell viability effects, profiling panel, calcein-AM fluorescence, 48 h, basal (AID 1164). Note: test concentration not given here. As to conditions: higher = more signal.
Test [14] in a line: MM1S cell viability effects, profiling panel, calcein-AM fluorescence, 48 h, basal (AID 1165).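 Note: viability of MM1S multiple myeloma cells under basal unstimulated conditions; test concentration not given here.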 As to conditions: higher = more signal.
Test [15] in a line: basal RPMI8226 viability, no added stimulus, profiling panel, cell-based, calcein-AM fluorescence, 48 h, PK04 Diversity Set (AID 1166).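 Note: cells grown under basal conditions without added stimulus; test concentration not given here.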 As to conditions: RPMI8226 myeloma viability, higher = more signal.
The nature of test [16]: basal HepG2 mitochondrial membrane potential changes, profiling panel, cell-based, JC-1 fluorescence, 24 h, 100 nL compound (AID 1167). Note: test concentration not given here. To be noted: higher = more signal.
The nature of test [17]: basal 3T3-L1 adipocyte mitochondrial potential changes, profiling panel, cell-based, JC-1 fluorescence, 3T3-L1 adipocytes, 24 h, 100 nL compound (AID 1168). Note: test concentration not given here. To be noted: JC-1 mitochondrial fluorescence, higher = more signal, called active from +8 up or from −8 down.
A short description of test [18]: basal RPMI8226 mitochondrial membrane potential changes, profiling panel, cell-based, JC-1 fluorescence, 24 h, 100 nL compound (AID 1169). Note: test concentration not given here. To be noted: RPMI8226 myeloma, JC-1 mitochondrial potential fluorescence, higher = more signal.
The nature of test [19]: basal MM1S mitochondrial membrane potential changes, profiling panel, cell-based, JC-1 fluorescence, 24 h, 100 nL compound (AID 1170). Note: test concentration not given here. To be noted: higher = more signal.
The nature of test [20]: A549 lung cancer cell viability effects, profiling panel, resazurin fluorescence, 24 h, PK04 Diversity Set (AID 1171). Note: test concentration not given here. As to conditions: higher = more signal, called active from +8 up or from −8 down. On the technique in general: Resazurin is reduced to fluorescent resorufin, in cell work by metabolically active cells.

NADPH oxidase 4 (Homo sapiens), sequence (Q9NPH5 whole entry, looked up): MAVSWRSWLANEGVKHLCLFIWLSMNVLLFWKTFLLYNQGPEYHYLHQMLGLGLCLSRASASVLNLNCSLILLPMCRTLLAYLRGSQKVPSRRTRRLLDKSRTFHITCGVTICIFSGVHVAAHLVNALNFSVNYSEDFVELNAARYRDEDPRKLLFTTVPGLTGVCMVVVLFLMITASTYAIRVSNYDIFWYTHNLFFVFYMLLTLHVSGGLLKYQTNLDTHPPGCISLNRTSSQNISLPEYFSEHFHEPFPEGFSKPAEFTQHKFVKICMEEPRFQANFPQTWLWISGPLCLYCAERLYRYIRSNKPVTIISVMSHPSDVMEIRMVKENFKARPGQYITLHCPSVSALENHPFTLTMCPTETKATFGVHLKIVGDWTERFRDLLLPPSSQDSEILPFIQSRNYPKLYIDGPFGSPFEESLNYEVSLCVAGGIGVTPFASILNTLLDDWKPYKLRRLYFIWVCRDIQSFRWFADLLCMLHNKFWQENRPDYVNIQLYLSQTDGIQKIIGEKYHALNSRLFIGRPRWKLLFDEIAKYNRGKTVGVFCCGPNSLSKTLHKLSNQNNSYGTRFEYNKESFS
NADPH oxidase 5 (Homo sapiens), sequence (Q96PH1 whole entry, looked up): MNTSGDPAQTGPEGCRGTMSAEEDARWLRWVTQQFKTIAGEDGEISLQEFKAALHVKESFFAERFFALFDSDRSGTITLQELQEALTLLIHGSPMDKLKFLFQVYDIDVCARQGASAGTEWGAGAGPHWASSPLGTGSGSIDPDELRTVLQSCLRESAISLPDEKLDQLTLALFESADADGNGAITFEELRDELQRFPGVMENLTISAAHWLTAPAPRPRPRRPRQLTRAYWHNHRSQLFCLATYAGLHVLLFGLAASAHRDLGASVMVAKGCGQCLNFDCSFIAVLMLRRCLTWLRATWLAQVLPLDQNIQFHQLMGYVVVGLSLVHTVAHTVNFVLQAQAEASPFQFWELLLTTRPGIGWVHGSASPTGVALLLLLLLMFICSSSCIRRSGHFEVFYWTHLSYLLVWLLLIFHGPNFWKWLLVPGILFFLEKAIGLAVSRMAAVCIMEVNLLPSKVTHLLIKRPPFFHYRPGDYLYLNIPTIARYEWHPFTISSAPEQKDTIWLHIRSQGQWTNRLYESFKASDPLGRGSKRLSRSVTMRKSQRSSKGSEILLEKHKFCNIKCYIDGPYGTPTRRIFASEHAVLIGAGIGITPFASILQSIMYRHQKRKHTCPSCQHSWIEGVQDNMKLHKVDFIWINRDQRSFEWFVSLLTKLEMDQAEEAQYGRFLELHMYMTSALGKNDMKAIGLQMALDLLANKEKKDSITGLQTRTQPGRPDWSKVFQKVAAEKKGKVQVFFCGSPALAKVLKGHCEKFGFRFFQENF

For the compound `[N-]=[N+]=NCc1ccccc1C[C@@]1(C(=O)NCc2ccccc2)N=C(c2ccc(OCCCO)cc2)O[C@@H]1c1ccccc1CN=[N+]=[N-]`, the z-score is 0.561 (inactive) in test [1]; 26.1 (active) in test [3]; 15.3 (active) in test [4]; 1.58 (inactive) in test [5]; 1.87 (inactive) in [6]; -0.633 in test [7]. The z-score was -1.03 (inactive) in test [8]; -0.17 (inactive) in test [9]; -0.353 in test [10]; -0.293 in test [11]; -0.0193 in test [12]; 0.236 in test [13]. In addition, the z-score was -0.645 in test [14]; -1.13 in test [15]; 0.0212 in [16]; -0.835 (inactive) in test [17]; -0.66 in test [18]; -1.32 in test [19]. In addition, the z-score in test [20] is 1.01 (inactive). In test [2], this compound had a composite z-score of 0.7.

Regarding `COCCOC(=O)N1C(=O)[C@@]2(c3cc(C#CC4=CCCCC4)ccc31)[C@H](C(=O)N1CCN(c3ncccn3)CC1)[C@H]1C(=O)O[C@H](c3ccccc3)[C@H](c3ccccc3)N1[C@@H]2c1ccc(OCCO)cc1`, the z-score was -0.0557 (inactive) in test [1]; 5.23 (inactive) in [3]; 1.85 (inactive) in test [4]; 0.251 (inactive) in [5]; 0.657 (inactive) in [6]; 0.212 in test [7]. For the same compound, the z-score was 0.977 (inactive) in test [8]; 0.645 (inactive) in [9]; 0.934 in [10]; -0.167 in [11]; 0.937 in test [12]; -0.247 in test [13]. Also, the z-score in test [14] was -1.05; in [15], -0.812; in test [16], -0.203; in test [17], 1.59 (inactive); in test [18], -0.606; in test [19] it was -0.822. Moreover, in test [20], the z-score was 0.532 (inactive). The composite z-score in test [2] turned out to be 0.894.

For `Cc1ccc(S[C@]2(C(=O)NCCCN(C)C)CC(=O)N(Cc3ccccc3)[C@@H]2c2ccc(CO)cc2)cc1`, the z-score in test [1] is 0.239 (inactive); in test [3], 2.24 (inactive); in test [4], 0.077 (inactive); in [5] it was 1.5 (inactive); in test [6], 0.013 (inactive); in [7] it was 0.161. Moreover, the z-score in [8] was -3.38 (inactive); in test [9] it was 0.6 (inactive); in [10], 1.89; in test [11] it was 0.931; in test [12], -0.084; in test [13], -0.569. The z-score was -0.569 in test [14]; -1.12 in test [15]; 0.816 in test [16]; -0.946 (inactive) in [17]; -0.718 in test [18]; 0.706 in test [19]. For the same compound, the z-score in [20] was 0.516 (inactive). In addition, the composite z-score in [2] was found to be 0.136.

As to `C=CCC(OC(C)=O)[C@@H]1[C@@H](N(Cc2ccc(-c3cccc(C(F)(F)F)c3)o2)C(=O)Cc2ccc(OC)cc2)c2cc(OCCCO)ccc2N1C(=O)Cc1ccc(OC)cc1` (stereo not given in full), the z-score in test [1] was 1.12 (inactive); in test [3] it was 1.66 (inactive); in test [4], -0.139 (inactive); in [5], 0.777 (inactive); in test [6], -0.176 (inactive); in test [7], 1.37. Also, the z-score is -2.27 (inactive) in test [8]; -1.82 (inactive) in test [9]; -1.89 in test [10]; 1.92 in test [11]; 1.38 in [12]; 0.641 in [13]. In addition, the z-score in test [14] was 0.018; in test [15], -1.02; in [16] it was 2.08; in test [17] it was -0.709 (inactive); in [18] it was -0.804; in test [19], -0.757. Further, in test [20], the z-score is 0.139 (inactive). Moreover, the composite z-score in test [2] is -0.0547.

With `COCCCNC(=O)[C@@]1(Cc2ccccc2I)c2ccccc2C(=O)N(Cc2ccccc2)[C@H]1c1ccc(CO)cc1`, the z-score in test [1] was 0.263 (inactive); in test [3], 11.1 (active); in test [4], 2.37 (inactive); in test [5], 1.85 (inactive); in [6], 1.43 (inactive); in test [7], -0.231. Also, the z-score in test [8] was 0.0296 (inactive); in test [9], 0.779 (inactive); in test [10], 0.242; in test [11] it was 0.954; in test [12], 0.387; in [13], 0.828. In addition, the z-score was -0.657 in test [14]; -1.25 in test [15]; 1.71 in [16]; -0.432 (inactive) in test [17]; -0.136 in test [18]; 0.651 in test [19]. The z-score in test [20] was 1.67 (inactive). The same compound registered a composite z-score in test [2] of 0.243.

Take `C=CC[C@]1(C(=O)O)N=C(c2ccc(OCCCO)cc2)O[C@H]1c1ccccc1CN=[N+]=[N-]`: the z-score in test [1] is 0.0533 (inactive); in [3] it was 13.7 (active); in [4] it was 1.93 (inactive); in test [5], -0.055 (inactive); in test [6], 0.665 (inactive); in test [7], -0.0651. The z-score in test [8] was 0.324 (inactive); in test [9], 1.03 (inactive); in test [10] it was 1.58; in test [11], 1.32; in test [12] it was -1.06; in test [13], 0.243. The z-score in test [14] is 0.869; in test [15], 0.293; in [16], -0.131; in [17], 0.0284 (inactive); in test [18], -0.57; in test [19], -0.587. Moreover, the z-score in test [20] was -0.506 (inactive). In test [2], the composite z-score was 0.0425.

Regarding `O=c1cccc(-c2cccc3ccccc23)o1`, the z-score in test [1] was 0.109 (inactive); in test [3] it was 6.68 (inactive); in test [4] it was 1.37 (inactive); in test [5], -0.276 (inactive); in [6] it was 0.832 (inactive); in test [7], -0.312. The z-score in [8] was -0.112 (inactive); in test [9] it was -2.39 (inactive); in test [10], -0.0533; in test [11] it was -1.07; in [12], -0.893; in [13] it was 0.0962. The z-score in test [14] was -1.09; in [15] it was -1.84; in test [16], 0.113; in [17], 1.05 (inactive); in test [18] it was 0.608; in [19], -1.07. Moreover, the z-score in test [20] was 0.058 (inactive). The compound further yielded a composite z-score in test [2] of 0.106.

As to `COc1ccc([Si](C)(C)[C@H]2[C@H](CC(=O)N3CCC[C@H]3CO)O[C@@]3(C(=O)N(c4ccccc4)c4ccccc43)[C@@H]2C)cc1`, the z-score in test [1] is 3.01 (inactive); in [3] it was 1.84 (inactive); in [4], -0.132 (inactive); in [5], -0.0926 (inactive); in test [6] it was -0.284 (inactive); in test [7] it was 1.48. The z-score is 1.44 (inactive) in [8]; 1.46 (inactive) in test [9]; 1.96 in test [10]; 1.35 in test [11]; 0.42 in test [12]; 0.628 in test [13]. In addition, the z-score in test [14] is 1.63; in test [15], 0.912; in test [16] it was 2.53; in test [17], -0.667 (inactive); in [18], 0.421; in [19], -0.947. The z-score in [20] was 1.63 (inactive). For the same compound, the composite z-score in test [2] is 0.228.

For the compound `O=C(CS)NCCCCCCNC(=O)[C@H]1C[C@H]2C(=O)N3CCC[C@H]3C(=O)N2[C@H]1c1ccc(O)cc1`, the z-score in test [1] is -0.827 (inactive); in test [3], 3.99 (inactive); in [4] it was 0.776 (inactive); in test [5], -1.85 (inactive); in test [6] it was 0.179 (inactive); in test [7] it was -0.126. Also, the z-score in test [8] was 1.05 (inactive); in [9] it was 0.241 (inactive); in [10], 0.247; in [11], -0.683; in test [12] it was 0.646; in test [13] it was 0.0725. In addition, the z-score in test [14] is -0.213; in test [15], 1.07; in test [16] it was -1.12; in test [17] it was -0.0423 (inactive); in test [18], -0.0782; in [19] it was -0.419. Moreover, in [20], the z-score is 0.985 (inactive). The composite z-score in test [2] was found to be 0.157.
